# Data: PubChem BioAssay (NCATS)
# Values joined by “and” are separate entries in the source; they are usually repeats but may differ in a detail not shown here. Equal values may be shown once. Results filed as inconclusive are left out. Entries that show only a call come without a potency. Active and inactive are the calls of the source. Calls follow the shape of the dose curve; as a rule, active = well fitted curve in the direction sought with a large enough effect; inconclusive = small, poorly fitted or top-dose-only effect, or another doubt; inactive = no such curve, though single readings can be large; an effect the other way counts as inactive or inconclusive.
# Assays:
# [1] = Primary qHTS for inhibitors of nuclear receptor binding SET domain protein 2 (NSD2) in an isogenic RCH-ACV NSD2 p.E1099K mutant (9B) (AID 1645876); details: RCH-ACV NSD2 E1099K (9B) viability, CellTiter-Glo, 72 h; series mostly up to 44.9 µM; also: nearly all actives have a fitted effect of over 70% in size; also: potency is read from the fitted curve at half-maximal effect
# [2] = Primary qHTS for inhibitors of nuclear receptor binding SET domain protein 2 (NSD2) in an RCH-ACV wild type WT cells (2C) (AID 1645877); details: RCH-ACV (leukaemia line) NSD2 WT (2C) viability, CellTiter-Glo, 72 h; series mostly up to 44.9 µM; also: nearly all actives have a fitted effect of over 70% in size; also: potency is read from the fitted curve at half-maximal effect
# [3] = target: Rap guanine nucleotide exchange factor 3 (Homo sapiens) (UniProt O95398); assay: Confirmatory qHTS for agonist of cAMP-regulated guanine nucleotide exchange factor 3 (EPAC1) (AID 1645881); details: EPAC1 Rap1B BODIPY-GDP exchange fluorescence; series mostly up to 271 µM;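 also: EPAC1 catalysed release of BODIPY-GDP from Rap1B seen as fluorescence loss; nearly all actives have a fitted effect of over 75% in size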
# Chain of Rap guanine nucleotide exchange factor 3 (Homo sapiens) (O95398 whole entry, looked up): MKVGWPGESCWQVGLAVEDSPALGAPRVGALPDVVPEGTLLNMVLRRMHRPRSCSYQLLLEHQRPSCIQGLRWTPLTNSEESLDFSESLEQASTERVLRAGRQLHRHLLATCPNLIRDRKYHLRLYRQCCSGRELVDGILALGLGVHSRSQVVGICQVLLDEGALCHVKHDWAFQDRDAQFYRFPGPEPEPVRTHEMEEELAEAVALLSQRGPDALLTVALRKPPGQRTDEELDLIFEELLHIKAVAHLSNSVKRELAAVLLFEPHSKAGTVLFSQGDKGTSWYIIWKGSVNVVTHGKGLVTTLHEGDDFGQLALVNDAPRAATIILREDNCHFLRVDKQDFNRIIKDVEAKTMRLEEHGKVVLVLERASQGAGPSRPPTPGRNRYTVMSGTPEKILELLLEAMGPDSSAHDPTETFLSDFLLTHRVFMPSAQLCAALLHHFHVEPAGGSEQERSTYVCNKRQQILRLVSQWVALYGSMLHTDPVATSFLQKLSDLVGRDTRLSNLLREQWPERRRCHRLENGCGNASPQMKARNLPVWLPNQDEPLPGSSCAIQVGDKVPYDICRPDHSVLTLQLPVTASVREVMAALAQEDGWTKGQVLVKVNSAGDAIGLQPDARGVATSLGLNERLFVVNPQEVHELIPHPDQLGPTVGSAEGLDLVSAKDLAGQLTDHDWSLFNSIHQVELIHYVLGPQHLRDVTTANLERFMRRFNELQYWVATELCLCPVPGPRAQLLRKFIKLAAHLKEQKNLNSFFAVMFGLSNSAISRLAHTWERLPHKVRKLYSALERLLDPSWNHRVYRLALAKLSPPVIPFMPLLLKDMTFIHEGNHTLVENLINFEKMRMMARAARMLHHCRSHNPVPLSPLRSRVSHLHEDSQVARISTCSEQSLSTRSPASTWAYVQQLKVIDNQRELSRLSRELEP
# [4] = target: Rap guanine nucleotide exchange factor 4 (Homo sapiens) (UniProt Q8WZA2); assay: Confirmatory qHTS for agonist of cAMP-regulated guanine nucleotide exchange factor 4 (EPAC2) (AID 1645884); details: EPAC2 GEF activity, Rap1B-BODIPY-GDP fluorescence; series mostly up to 154 µM;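 also: nucleotide exchange releases bodipy-GDP from Rap1 and this lowers its fluorescence; nearly all actives have a fitted effect of over 65% in size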
# Chain of Rap guanine nucleotide exchange factor 4 (Homo sapiens) (Q8WZA2 whole entry, looked up): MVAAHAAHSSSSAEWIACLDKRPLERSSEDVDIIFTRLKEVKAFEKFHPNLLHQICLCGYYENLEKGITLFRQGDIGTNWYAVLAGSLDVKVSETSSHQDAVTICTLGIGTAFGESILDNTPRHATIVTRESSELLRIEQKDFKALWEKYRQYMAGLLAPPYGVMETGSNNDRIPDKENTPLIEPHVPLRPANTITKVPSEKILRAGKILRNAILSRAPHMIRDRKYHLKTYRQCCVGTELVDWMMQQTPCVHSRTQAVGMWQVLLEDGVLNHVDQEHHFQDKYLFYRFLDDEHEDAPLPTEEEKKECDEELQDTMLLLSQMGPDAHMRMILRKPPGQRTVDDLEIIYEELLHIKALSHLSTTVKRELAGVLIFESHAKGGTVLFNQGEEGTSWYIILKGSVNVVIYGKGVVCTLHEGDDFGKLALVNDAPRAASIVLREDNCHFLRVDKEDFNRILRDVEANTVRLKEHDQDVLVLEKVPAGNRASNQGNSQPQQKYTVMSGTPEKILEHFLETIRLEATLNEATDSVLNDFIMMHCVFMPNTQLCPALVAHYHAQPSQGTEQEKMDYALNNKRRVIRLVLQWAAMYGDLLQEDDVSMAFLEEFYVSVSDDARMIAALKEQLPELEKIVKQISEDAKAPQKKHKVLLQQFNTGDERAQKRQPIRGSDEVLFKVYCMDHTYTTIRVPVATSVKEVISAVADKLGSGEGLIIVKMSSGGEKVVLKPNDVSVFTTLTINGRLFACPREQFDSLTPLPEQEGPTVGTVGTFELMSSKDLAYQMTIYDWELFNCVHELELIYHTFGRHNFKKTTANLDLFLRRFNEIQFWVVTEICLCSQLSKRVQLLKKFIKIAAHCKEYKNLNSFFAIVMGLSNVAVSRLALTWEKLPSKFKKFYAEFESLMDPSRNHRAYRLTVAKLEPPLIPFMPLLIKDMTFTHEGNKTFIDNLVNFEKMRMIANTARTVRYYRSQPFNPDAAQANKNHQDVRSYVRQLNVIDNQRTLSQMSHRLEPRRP
# [5] = target: Rap guanine nucleotide exchange factor 4 (Homo sapiens) (UniProt Q8WZA2); assay: Confirmatory qHTS for antagonist of cAMP-regulated guanine nucleotide exchange factor 4 (EPAC2) (AID 1645885); details: EPAC2 Rap1B-BODIPY-GDP exchange fluorescence, biochemical; series mostly up to 202 µM; also: potency is read from the fitted curve at half-maximal effect; nearly all actives have a fitted effect of over 25% in size
compound,measurement,setting,value
O=C(CS(=O)Cc1ccco1)NC/C=C\COc1cc(CN2CCCCC2)ccn1 (stereo unspecified),Potency,[1],inactive
same,Potency,[2],inactive
CN1C(CSCC(F)(F)F)Nc2cc(Cl)c(S(N)(=O)=O)cc2S1(=O)=O (stereo unspecified),Potency,[1],inactive
same,Potency,[2],inactive
CC(=O)N(c1onc(C)c1C)S(=O)(=O)c1ccc(N)cc1,Potency,[1],inactive
same,Potency,[2],inactive
CC(=O)c1ccc(O)c(C(N)=O)c1,Potency,[1],inactive
same,Potency,[2],inactive
O=c1[nH]c(=O)n([C@H]2O[C@H](CO)[C@@H](O)[C@@H]2O)cc1/C=C\Br,Potency,[1],inactive
same,Potency,[2],inactive
CCCCCOc1ccccc1/C(=C\SC)n1ccnc1,Potency,[1],13.3 µM (active)
same,Potency,[2],13.3 µM (active)
Cc1ccc(/C=N/n2c(-c3ccccc3)csc2=S)cc1,Potency,[1],inactive
same,Potency,[2],inactive
Nc1ccc(C(=O)N2CC3CC(CN(Cc4ccccc4)C3)C2)cc1,Potency,[1],inactive
same,Potency,[2],inactive
CCCCC(O)/C=C(C)/C=C/C=C/C(=O)N1CCCC1=O (stereo unspecified),Potency,[1],inactive
same,Potency,[2],inactive
COc1c(C)c2c(c(O)c1C/C=C(\C)CCC(=O)OCCN1CCOCC1)C(=O)OC2,Potency,[1],473 nM (active) and 525 nM (active)
same,Potency,[2],0.376 µM (active)
CCN(CC)CCN,Potency,[1],inactive
same,Potency,[2],inactive
Cc1onc(-c2c(Cl)cccc2Cl)c1C(=O)Cl,Potency,[1],inactive
same,Potency,[2],inactive
C/C(=N\O)[C@@H](C)NCC(C)(C)CN[C@H](C)/C(C)=N/O,Potency,[1],inactive
same,Potency,[2],inactive
CC(=O)Nc1ccc(S(=O)(=O)Nc2cc(C)on2)cc1,Potency,[1],inactive
same,Potency,[2],inactive
O=C(O)[C@@H](O)[C@H](O)[C@H](O)[C@@H](O)C(=O)O,Potency,[1],inactive
same,Potency,[2],inactive
O=C(Nc1ccc(Cl)cc1)Nc1ccc(Cl)c(Cl)c1,Potency,[1],6.68 µM (active)
same,Potency,[2],6.68 µM (active)
Cc1cc(=O)oc2cc(O[C@@H]3SC[C@@H](O)[C@H](O)[C@H]3O)ccc12,Potency,[1],inactive
same,Potency,[2],inactive
OC1(c2ccc(Cl)c(C(F)(F)F)c2)CCN(CCCC(c2ccc(F)cc2)c2ccc(F)cc2)CC1,Potency,[1],4.22 µM (active) and 3.25 µM (active)
same,Potency,[2],4.73 µM (active) and 4.59 µM (active)
C[C@H]1C[C@H]2[C@@H]3CCC4=CC(=O)C=C[C@]4(C)[C@H]3C(=O)C[C@]2(C)[C@@]1(O)C(=O)CO,Potency,[1],inactive
same,Potency,[2],inactive
OC1(c2ccccc2)CCNCC1,Potency,[1],inactive
same,Potency,[2],inactive
CCCCN(CCN(CCCC)C(=O)N1CCOCC1)C(=O)N1CCOCC1,Potency,[1],inactive
same,Potency,[2],inactive
COc1ccc(-n2nc(CCC(=O)N(C)O)cc2-c2ccc(Cl)cc2)cc1,Potency,[1],8.41 µM (active)
same,Potency,[2],7.5 µM (active)
COC(=O)c1cc(S(N)(=O)=O)ccc1OC,Potency,[1],inactive
same,Potency,[2],inactive
CN1CCC(Nc2ncc3ncnc(Nc4ccc(F)c(Cl)c4)c3n2)CC1,Potency,[1],15 µM (active)
same,Potency,[2],11.9 µM (active)
O=C(O)c1[nH]n(-c2ccc(S(=O)(=O)O)cc2)c(=O)c1N=Nc1ccc(S(=O)(=O)O)cc1,Potency,[1],inactive
same,Potency,[2],inactive
O=C(OCCN1CCOCC1)c1cccnc1Nc1cccc(C(F)(F)F)c1,Potency,[1],inactive
same,Potency,[2],inactive
Cc1ccc2c(Cl)cc(Cl)c(O)c2n1,Potency,[1],inactive
same,Potency,[2],inactive
COc1cc(S(N)(=O)=O)cc(C(=O)O)c1OC,Potency,[1],inactive
same,Potency,[2],inactive
c1ccc2c(c1)CCc1ccccc1N2,Potency,[1],inactive
same,Potency,[2],inactive
CC(C)(C)C(O)/C=C/c1ccc2c(c1)OCO2 (stereo unspecified),Potency,[1],inactive
same,Potency,[2],inactive
CN(CC1(C)CCCO1)S(=O)(=O)c1ccc(Cl)c(S(N)(=O)=O)c1 (stereo unspecified),Potency,[1],inactive
same,Potency,[2],inactive
CC(=O)N[C@@H](CCC(N)=O)C(=O)O,Potency,[1],inactive
same,Potency,[2],inactive
[O-][n+]1cccc(/C(Cl)=N/OC[C@@H](O)CN2CCCCC2)c1,Potency,[1],inactive
same,Potency,[2],inactive
CCCC(=O)O[C@]1(C(=O)CC)CC[C@H]2[C@@H]3CCC4=CC(=O)CC[C@]4(C)[C@H]3[C@@H](O)C[C@@]21C,Potency,[1],inactive
same,Potency,[2],inactive
C[C@@H]1C[C@H]2[C@@H]3CCC4=CC(=O)C=C[C@]4(C)[C@@]3(F)[C@@H](O)C[C@]2(C)[C@@]1(O)C(=O)COC(=O)c1ccncc1,Potency,[1],inactive
same,Potency,[2],inactive
NC(=O)C1(N2CCCCC2)CCN(CCCN2c3ccccc3CCc3ccc(Cl)cc32)CC1,Potency,[1],9.44 µM (active)
same,Potency,[2],8.41 µM (active)
CCOc1c(N2CCOCC2)cnn(C)c1=O,Potency,[1],inactive
same,Potency,[2],inactive
CC(=O)OCC[N+](C)(C)C,Potency,[1],inactive
same,Potency,[2],inactive
CSc1ccc(/C=C2/C(C)=C(CC(=O)O)c3cc(F)ccc32)cc1,Potency,[1],inactive
same,Potency,[2],inactive
CCCCCCCCCCCCCCCCCCN(C)C,Potency,[1],inactive
same,Potency,[2],inactive
O=C(CCOCCOCCOCCOCCC(=O)Nc1c(I)cc(I)c(C(=O)O)c1I)Nc1c(I)cc(I)c(C(=O)O)c1I,Potency,[1],inactive
same,Potency,[2],inactive
COC(=O)[C@H]1[C@H]2C[C@@H]3c4[nH]c5cc(OC)ccc5c4CCN3C[C@H]2C[C@@H](OC(=O)/C=C/c2ccc(O)c(OC)c2)[C@@H]1OC,Potency,[1],4.73 µM (active)
same,Potency,[2],4.73 µM (active)
CN=C(N)NC(=O)Nc1c(C)cccc1C,Potency,[1],inactive
same,Potency,[2],inactive
Cc1cccc(C)c1NC(=O)c1ccc(N)cc1,Potency,[1],inactive
same,Potency,[2],inactive
CCn1ccc(NS(=O)(=O)c2ccc(N)cc2)nc1=O,Potency,[1],inactive
same,Potency,[2],inactive
CO[C@@H]1[C@@H](OC)[C@H](C)[C@@](O)(CC(=O)O)O[C@H]1[C@H](C)[C@H]1O[C@@]2(CC[C@@](C)([C@H]3CC[C@@](C)([C@@H]4O[C@@H]([C@H]5O[C@](C)(O)[C@H](C)C[C@@H]5C)C[C@@H]4OC4C[C@H](OC)[C@@H](OC)[C@H](C)O4)O3)O2)C[C@H](O)[C@H]1C (stereo partly specified),Potency,[1],0.596 µM (active)
same,Potency,[2],0.531 µM (active)
Cc1cc(O)c2c(O)c3c(O)cccc3cc2c1,Potency,[1],inactive
same,Potency,[2],inactive
O=C(c1cc(O)c(O)c(O)c1)c1ccc(O)c(O)c1O,Potency,[1],2.37 µM (active)
same,Potency,[2],13.3 µM (active)
Nc1ccc(C(=O)OCC(O)CO)cc1 (stereo unspecified),Potency,[1],inactive
same,Potency,[2],inactive
CC(C)(C)c1nnc(NS(=O)(=O)c2ccccc2)s1,Potency,[1],inactive
same,Potency,[2],inactive
OC1(c2ccc(Cl)cc2)CCNCC1,Potency,[1],inactive
same,Potency,[2],inactive
O=C1NCCN1CCN1CCC(c2cn(-c3ccc(F)cc3)c3ccc(Cl)cc23)CC1,Potency,[1],3.76 µM (active)
same,Potency,[2],2.11 µM (active)
COc1cc(NS(=O)(=O)c2ccc(N)cc2)nc(C)n1,Potency,[1],inactive
same,Potency,[2],inactive
O=C(O)Cn1c(=O)n(Cc2ccc(Br)cc2F)c(=O)c2ccc(Cl)cc21,Potency,[1],inactive
same,Potency,[2],inactive
CCC(C(=O)OCCN1CCOC(c2ccccc2)C1C)c1ccccc1 (stereo unspecified),Potency,[1],inactive
same,Potency,[2],inactive
CC(C)(C)C(=O)OCOC(=O)C1N2C(=O)CC2S(=O)(=O)C1(C)C (stereo unspecified),Potency,[1],inactive
same,Potency,[2],inactive
O=C(O)CCCC[P+](c1ccccc1)(c1ccccc1)c1ccccc1,Potency,[1],inactive
same,Potency,[2],inactive
CC(C)(C)NCC(O)COc1ccccc1OCC1CCCO1 (stereo unspecified),Potency,[1],inactive
same,Potency,[2],inactive
O=[N+]([O-])c1ccc(O)c2ncccc12,Potency,[1],1.88 µM (active) and 6.61 µM (active)
same,Potency,[2],841 nM (active) and 6.61 µM (active)
CC(NN)c1ccccc1 (stereo unspecified),Potency,[1],inactive
same,Potency,[2],inactive
Nc1ccc(O)cc1,Potency,[1],inactive
same,Potency,[2],inactive
CCS(=O)(=O)c1ccc(OC)c(C(=O)OC)c1,Potency,[1],inactive
same,Potency,[2],inactive
CC(C)=CCC/C(C)=C/CC/C(C)=C/CCC(=O)OC/C=C(\C)CCC=C(C)C,Potency,[1],inactive
same,Potency,[2],inactive
CN1Cc2cc(C(=O)N3CCC(C4CCNCC4)CC3)ccc2NC(CC(=O)O)C1=O (stereo unspecified),Potency,[1],inactive
same,Potency,[2],inactive
CCCC(=O)Nc1ccc(O)c(C(C)=O)c1,Potency,[1],inactive
same,Potency,[2],inactive
O=[N+]([O-])c1cncn1CCN1CCOCC1,Potency,[1],inactive
same,Potency,[2],inactive
Cc1c(F)cc2c(=O)c(C(=O)O)cn3c2c1CCC3C (stereo unspecified),Potency,[1],inactive
same,Potency,[2],inactive
CC(=O)OCC(=O)Nc1cc(C#N)cc(NC(=O)COC(C)=O)c1Cl,Potency,[1],inactive
same,Potency,[2],inactive
CC(=O)OC[C@H]1O[C@@H](OC(C)=O)[C@H](OC(C)=O)[C@@H]1OC(C)=O,Potency,[1],inactive
same,Potency,[2],inactive
CC(NC(CCc1ccccc1)C(=O)O)C(=O)N1C(=O)N(C)CC1C(=O)O (stereo unspecified),Potency,[1],inactive
same,Potency,[2],inactive
Cc1ccc(O)cc1,Potency,[1],inactive
same,Potency,[2],inactive
COc1ccccc1N1CCN(CC(O)COc2cc(OC)c(OC)c(OC)c2)CC1 (stereo unspecified),Potency,[1],inactive
same,Potency,[2],inactive
O=C1c2ccccc2CCc2ccccc21,Potency,[1],inactive
same,Potency,[2],inactive
Clc1ccc2c(c1)Nc1ccccc1S2,Potency,[1],inactive
same,Potency,[2],inactive
CCCCC(CC)CNC(=O)CC(C)OC(=O)CCC(=O)O (stereo unspecified),Potency,[1],inactive
same,Potency,[2],inactive
CCC1=C[C@@H]2CN(C1)Cc1c([nH]c3ccccc13)[C@@](C(=O)OC)(c1cc3c(cc1OC)N(C)[C@H]1[C@@](O)(C(=O)OC)[C@H](OC(C)=O)[C@]4(CC)C=CCN5CC[C@]31[C@@H]54)C2,Potency,[1],2.1 nM (active) and 162 nM (active)
same,Potency,[2],2.1 nM (active) and 162 nM (active)
COCCc1ccccn1,Potency,[1],inactive
same,Potency,[2],inactive
CC(C)OP(=O)(CP(=O)(OC(C)C)OC(C)C)OC(C)C,Potency,[1],inactive
same,Potency,[2],inactive
CC(COc1ccccc1)NN (stereo unspecified),Potency,[1],inactive
same,Potency,[2],inactive
Nc1ncnc2nc[nH]c12,Potency,[1],inactive
same,Potency,[2],inactive
C[N+]1(CC2COC(c3ccccc3)(c3ccccc3)O2)CCCCC1 (stereo unspecified),Potency,[2],2.59 µM (active)
CN(C)CCOC1=Cc2ccccc2Sc2ccc(Cl)cc21,Potency,[2],16.8 µM (active)
CCCCCOc1ccc(C2SC(=O)NC2=O)cc1OCC (stereo unspecified),Potency,[2],inactive
Oc1ccc(CCNCCCCCCNCCc2ccccc2)cc1O,Potency,[2],16.8 µM (active)
C[C@]12CCC(=O)C=C1CC[C@@H]1[C@@H]2[C@@H](O)C[C@@]2(C)[C@H]1CC[C@]2(O)C(=O)COC(=O)CCC(=O)O,Potency,[2],1.88 µM (active)
CN1CCCN(C(c2ccccc2)c2ccc(Cl)cc2)CC1 (stereo unspecified),Potency,[2],16.8 µM (active)
COC(=O)C1=C(C)NC(COC(N)=O)=C(C(=O)OC(C)C)C1c1cccc(Cl)c1Cl (stereo unspecified),Potency,[1],18.8 µM (active)
same,Potency,[2],11.9 µM (active)
same,Potency,[3],inactive
same,Potency,[4],inactive
same,Potency,[5],44.1 µM (active)
